The text below walks through data of PubChem BioAssay (NCI).

The structures appear in SMILES notation. The panel holds about 83,000 compounds, 20% with a hit somewhere; the sample as a whole holds those more often.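 Treatment: one concentration, 48 hours, 96-well format. Scoring: percent growth, with anything below 10 considered active.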 A number with no mark means an inactive call. The source made the active and inactive calls.

Some test systems named below: SR leukemia; RPMI-8226 leukemia; OVCAR-8 ovarian; OVCAR-5 ovarian; OVCAR-4 ovarian; SK-OV-3 ovarian; IGROV1 ovarian; OVCAR-3 ovarian; HS 578T breast; NCI/ADR-RES ovarian; T-47D breast; BT-549 breast; MDA-MB-435 melanoma; SW-620 colon; HCT-116 colon; HCC-2998 colon; KM12 colon; MCF7 breast.
Assay in all cases: NCI-60 one-dose screen, 48 h (100 = growth as untreated, 0 = no growth, -100 = all killed)
What all share (settings): 10 µM unless noted

Regarding `Cc1cccc(/C=N/Nc2cc(C)c3cccc(C)c3n2)n1`, the growth is 47.2% in the test with SR leukemia; 60.8% in the test with RPMI-8226 leukemia; 83.3% with OVCAR-8 ovarian; 94.3% in the test on OVCAR-5 ovarian; 90.2% with OVCAR-4 ovarian; 115% in the test with SK-OV-3 ovarian. The growth is 96.7% in the test with IGROV1 ovarian; 102% in the test on OVCAR-3 ovarian; 108% in the test with HS 578T breast; 84.5% in the test with NCI/ADR-RES ovarian; 83% with T-47D breast; 91.4% with BT-549 breast. Further, the growth in the test with MDA-MB-435 melanoma is 96.3%; with SW-620 colon it was 94.7%; in the test on HCT-116 colon, 65.1%; in the test with HCC-2998 colon, 108%; with KM12 colon it was 97.5%.

Consider `CC(C)CSc1nc(NN)c(C#N)c(-c2ccc(F)cc2)n1`, for which the growth with SR leukemia is 74.8%; in the test on RPMI-8226 leukemia, 61.2%; in the test with OVCAR-8 ovarian, 72%; in the test with OVCAR-5 ovarian, 89.4%; in the test with OVCAR-4 ovarian, 57.8%; in the test with SK-OV-3 ovarian, 60.9%. Moreover, the growth in the test with IGROV1 ovarian is 72.5%; in the test with OVCAR-3 ovarian, 59.1%; with HS 578T breast, 78.3%; in the test with NCI/ADR-RES ovarian it was 50.8%; with T-47D breast, 66.7%; in the test on BT-549 breast, 85.3%. Further, the growth in the test on MDA-MB-435 melanoma is 78.9%; with SW-620 colon, 91.9%; in the test on MCF7 breast, 73.8%; in the test on HCC-2998 colon, 54.4%; in the test with KM12 colon, 58.1%.

For `N#Cc1c(Nc2ccccc2)nc2n(c1=O)-c1ccccc1Sc1ccccc1-2`, the growth with SR leukemia is 59.6%; with RPMI-8226 leukemia it was 66.7%; in the test on OVCAR-8 ovarian, 74.9%; in the test on OVCAR-5 ovarian it was 110%; in the test on OVCAR-4 ovarian it was 58.4%; in the test with SK-OV-3 ovarian, 94.8%. Further, the growth in the test on IGROV1 ovarian is 64.1%; in the test with OVCAR-3 ovarian it was 69.4%; in the test on HS 578T breast, 97.9%; with NCI/ADR-RES ovarian, 85.5%; in the test on T-47D breast, 55.9%; in the test on BT-549 breast it was 82.3%. The growth in the test on MDA-MB-435 melanoma is 82.8%; with SW-620 colon, 99.2%; in the test with HCT-116 colon it was 82.9%; with HCC-2998 colon, 102%; in the test with KM12 colon, 97.9%.

Turning to `CCOC(=O)c1ccc2c(c1)c1c(C)c3cccnc3c(C)c1n2C`, the growth with SR leukemia is 16.1%; in the test with RPMI-8226 leukemia, 62.8%; in the test with OVCAR-8 ovarian, 46.2%; with OVCAR-5 ovarian, 69.3%; in the test with OVCAR-4 ovarian, 62.7%; with SK-OV-3 ovarian it was 84.1%. Also, the growth with IGROV1 ovarian was 24.1%; with OVCAR-3 ovarian it was 69.8%; in the test with HS 578T breast it was 85.2%; in the test on NCI/ADR-RES ovarian, 48.4%; with T-47D breast, 44.9%; in the test with BT-549 breast, 79.5%. Further, the growth with MDA-MB-435 melanoma was 73.4%; with SW-620 colon, 34%; in the test on HCT-116 colon it was 23%; with HCC-2998 colon it was 86.9%; in the test on KM12 colon it was 61.4%.

For the compound `COc1ccc(S(=O)(=O)Nc2cc(/C=C\c3cc(OC)c(OC)c(OC)c3)cc(OC)c2OC)cc1`, the growth in the test with SR leukemia is 9.7% (active); with RPMI-8226 leukemia it was 10.2%; in the test on OVCAR-8 ovarian it was 7.61% (active); in the test with OVCAR-5 ovarian, 46.8%; with OVCAR-4 ovarian, 55.7%; with SK-OV-3 ovarian, 20.6%. Further, the growth in the test on IGROV1 ovarian was 19.9%; in the test with OVCAR-3 ovarian, 3.36% (active); in the test on HS 578T breast, 21.1%; in the test with NCI/ADR-RES ovarian it was 11.3%; in the test with T-47D breast it was 86.6%; in the test with BT-549 breast, 26.6%. Further, the growth in the test on MDA-MB-435 melanoma is -26.3% (active); in the test on SW-620 colon, 26.4%; with HCT-116 colon, 5.64% (active); in the test with HCC-2998 colon it was 17.7%; in the test with KM12 colon, 10%.

Regarding `O=c1ccn(C2CC(O)C(O)C(CO)O2)c(=O)[nH]1` (stereo not drawn), the growth with SR leukemia was 123%; in the test with RPMI-8226 leukemia, 85.7%; in the test on OVCAR-8 ovarian, 116%; with OVCAR-5 ovarian, 108%; in the test on OVCAR-4 ovarian it was 108%; in the test on SK-OV-3 ovarian, 114%. Further, the growth was 118% in the test with IGROV1 ovarian; 123% in the test on OVCAR-3 ovarian; 120% with HS 578T breast; 113% in the test on NCI/ADR-RES ovarian; 102% with T-47D breast; 114% in the test with BT-549 breast. In addition, the growth with MDA-MB-435 melanoma is 116%; with SW-620 colon, 114%; with HCT-116 colon, 107%; in the test with HCC-2998 colon, 117%; in the test with KM12 colon it was 121%.

As for `O=c1ccn(-c2ncnc3nc[nH]c23)cc1`, the growth in the test on SR leukemia was 86.2%; in the test on RPMI-8226 leukemia, 76.4%; in the test on OVCAR-8 ovarian, 101%; with OVCAR-5 ovarian, 93.8%; in the test with OVCAR-4 ovarian, 93.3%; in the test on SK-OV-3 ovarian it was 84.8%. For the same compound, the growth in the test on IGROV1 ovarian is 88%; with OVCAR-3 ovarian, 88.3%; in the test on HS 578T breast it was 81.7%; with NCI/ADR-RES ovarian it was 97.6%; in the test with T-47D breast it was 84%; with BT-549 breast, 98.9%. For the same compound, the growth was 102% in the test on MDA-MB-435 melanoma; 96% in the test with SW-620 colon; 88% with MCF7 breast; 106% in the test with HCC-2998 colon; 91.8% in the test on KM12 colon.

For the compound `COc1ccc(S(=O)(=O)NCCCNc2nccc(-c3c(-c4cccc([N+](=O)[O-])c4)nc4sccn34)n2)cc1`, the growth in the test on SR leukemia was 53.5%; in the test with RPMI-8226 leukemia it was 11.5%; in the test with OVCAR-8 ovarian it was 29.8%; in the test with OVCAR-5 ovarian, 98.7%; in the test with OVCAR-4 ovarian, 29.2%; in the test with SK-OV-3 ovarian, 89.6%. Also, the growth with IGROV1 ovarian was 40.1%; in the test on OVCAR-3 ovarian, 41.2%; in the test with HS 578T breast, 65.9%; with NCI/ADR-RES ovarian, 22.9%; with T-47D breast it was 3.31% (active); in the test on BT-549 breast, 36.5%. Besides, the growth is 42.1% in the test with MDA-MB-435 melanoma; 91.4% in the test with SW-620 colon; 48.7% in the test with HCT-116 colon; 82.1% in the test with HCC-2998 colon; 28.9% with KM12 colon.

As to `COc1ccc(-n2c(-c3ccccc3)c(-c3ccccc3)c3c(SCC(=O)N/N=C/c4ccc(Cl)cc4)ncnc32)cc1`, the growth was 105% in the test with SR leukemia; 87.4% in the test with RPMI-8226 leukemia; 85.3% in the test with OVCAR-8 ovarian; 98.3% with OVCAR-5 ovarian; 92% in the test with OVCAR-4 ovarian; 73% in the test on SK-OV-3 ovarian. In addition, the growth in the test with IGROV1 ovarian is 87.9%; in the test on OVCAR-3 ovarian it was 85.9%; in the test with HS 578T breast, 93%; in the test with NCI/ADR-RES ovarian it was 87.1%; with T-47D breast, 79.9%; with BT-549 breast it was 85.2%. In addition, the growth is 98.6% in the test with MDA-MB-435 melanoma; 99% in the test with SW-620 colon; 85% in the test with MCF7 breast; 93.2% with HCC-2998 colon; 89.1% with KM12 colon.
